Measured values: PubChem BioAssay AID651706 (NMMLSC, 2012)
About 55 (2%) of roughly 2,300 compounds were called active.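 Rule for the calls: active = share of green or green-and-red cells above 9 and 9% in run 1 or 4 and 3% in run 2; inactive = the rest, inconclusive results apart.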 Not all results are given here.

Assay: inducers of myeloid progenitor differentiation, confirmation, cell-based, GFP/Mac1 flow cytometry, cherry pick 01 (AID 651706);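 for differentiation response: plate controls were double positive share in DMSO wells for no effect and share in positive control wells for full effect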;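 for double positive cells: share of live cells carrying both lysozyme GFP and MAC1 staining after four days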
Settings: ER-HoxA9 myeloid progenitors, stronger effect = higher value; differentiation response: GFP/Mac1 double-positive flow; double positive cells: measured here: percent double positive cells

SMILES	differentiation response	double positive cells
Cc1nc(C)c(-c2nnc(-c3cccc(S(=O)(=O)N(C)C)c3)o2)cc1C(=O)NN	4.1% (inactive)	1.3%
CCOc1ccc(C(=O)Nc2ccc(S(=O)(=O)NCC3CCCO3)cc2)cc1OCC (stereo unspecified)	1.5% (inactive)	1.2%
O=C(CN1CCN(C2CCCCC2)CC1)Nc1ccccc1N1CCCCC1	1.2% (inactive)	0.65%
CC(C)c1nc2ccc(C(=O)O)cc2[nH]1	1.95% (inactive)	1.8%
COc1ccc(-c2ccc(OC(=O)NC3CCS(=O)(=O)C3)cc2)cc1 (stereo unspecified)	2.2% (inactive)	0.5%
CCOC(=O)c1c(-c2ccc(C)cc2)csc1/N=C(\C)C1=C(O)c2ccccc2C1=O	12.2% (inactive)	3.3%
N#CC1=C(N)Oc2c(sc3ccccc23)C1c1ccco1 (stereo unspecified)	50% (inactive)	25%
Cc1ccc(-c2nc(C#N)c(NCCCn3ccnc3)o2)cc1	1.5% (inactive)	1.1%
COc1ccc(C(C(=O)NCc2ccccc2)n2c(=O)c(-c3ccccc3)nc3ccccc32)cc1 (stereo unspecified)	29.1% (inactive)	12.2%
COc1cc(/C=C2/SC(=S)N(Cc3ccccc3)C2=O)cc(OC)c1O	2.8% (inactive)	0.4%
O[C@H]1C[C@H](c2ccc(Cl)cc2)N(Cc2cccs2)C[C@@H]1n1cc(C2CC2)nn1	18.4% (active)	13.1%
CC(=O)N1c2ccc(S(=O)(=O)N3CCCC(C(=O)Nc4cccc(F)c4)C3)cc2CC1C (stereo unspecified)	1.45% (inactive)	0.95%
C/C(=C\c1ccccc1)C1NC(=O)c2c(sc3c2CCCC3)N1 (stereo unspecified)	1.1% (inactive)	0.75%
O=C(Nc1ccccc1N1CCN(c2ccccc2)CC1)c1cccc(F)c1	0.9% (inactive)	0.65%
O=C(Cn1cc(-c2nnnn2-c2ccc(Cl)cc2)c(=O)c2ccccc21)c1ccccc1	3.55% (inactive)	2.6%
CC#CC[N+](C)(C)CCCCCC	5.9% (inactive)	3.9%
O[C@H]1CN(Cc2cccs2)[C@@H](c2ccc(Cl)cc2)C[C@@H]1n1cc(C2CC2)nn1	1.4% (inactive)	1.1%
Cc1ccc2c(c1)c1ncn(Cc3ccc(F)cc3)c(=O)c1n2C	2% (inactive)	0.8%
CCOC(=O)C(C(=O)OCC)C(C#N)c1ccccc1 (stereo unspecified)	1% (inactive)	0.7%
COc1cc(/C=C(\C#N)c2nc3ccccc3[nH]2)ccc1O	20.1% (inactive)	1.25%
CCc1noc(C)c1C(=O)Nc1nc(-c2ccccc2)cs1	1.4% (inactive)	1%
O=c1oc2ccccc2cc1-c1csc(Nc2ccc(O)cc2)n1	27.4% (inactive)	12.5%
CC(C)CC(COCc1ccc(Cl)cc1)N1CCN(C(=O)c2ccc(C(F)(F)F)cc2)CCC1=O (stereo unspecified)	2.15% (inactive)	1.95%
COc1cccc(NC(=S)NCc2ccccn2)c1	1.3% (inactive)	1.3%
O=C(CN(c1ccccc1)S(=O)(=O)c1ccc(Cl)cc1)Nc1ccccc1C(=O)N1CCCC1	2.2% (inactive)	1.4%
Cc1ccc(C)c(S(=O)(=O)N2CCN(c3ncnc4sccc34)CC2)c1	5.55% (inactive)	0%

SMILES	differentiation response	double positive cells
Cc1ccc2c(c1)C1C[N+](C)(CC(=O)c3ccccc3)CCC1N2C(=O)c1ccccc1Cl (stereo unspecified)	4.1% (inactive)	2.05%
CC(C)OC(=O)CN1C(=O)C(=O)c2ccccc21	2.4% (inactive)	0.55%
Cc1c(C(=O)OCC(=O)N(CCC#N)c2ccccc2)oc2c1ccc1ccccc12	0% (inactive)	0%
Cc1ccc(-n2nc3cc(C)c(NC(=O)c4cccnc4)cc3n2)cc1	5.4% (inactive)	1.05%
CN(C(=O)CSc1nnc(C2CC2)n1C)C1CCCc2ccccc21 (stereo unspecified)	2.6% (inactive)	2.05%
O=C(NC(=O)c1ccccc1)Nc1ccccc1O	5.8% (inactive)	0.95%
COc1ccccc1NC(=O)c1cc(Cl)nnc1Cl	0% (inactive)	0%
CN(C(=O)c1cccc([N+](=O)[O-])c1)c1ccccc1C(=O)NCc1ccccc1	1.65% (inactive)	1.35%
Cc1cc(C)n(C(=O)c2ccc(C)c(S(=O)(=O)N3CCOCC3)c2)n1	1.9% (inactive)	1.8%
CCOC(=O)c1c(-c2ccccc2)oc2ccc(OCC(=O)NN)cc12	2.65% (inactive)	0.85%
N#C/C(=C/c1ccc(N2CCCCC2)o1)C(=O)NCCc1c[nH]c2ccccc12	78.8% (inactive)	5.25%
CCCC(=O)Nc1c(O)c2ccccc2[nH]c1=O	1.45% (inactive)	1.1%
CNc1nc(=O)n(C2CCCO2)cc1C (stereo unspecified)	2.7% (inactive)	1.3%
Cc1ccc(C(=O)NC2CCCC(C)C2C)cc1S(=O)(=O)N1CCCCC1 (stereo unspecified)	4.6% (inactive)	3.95%
O=S(=O)(NCc1cccnc1)c1ccc(Cl)nc1	1.35% (inactive)	1.1%
O=S(=O)(c1ccc(Br)cc1)c1nc(-c2ccccc2)oc1NCc1cccnc1	50.5% (inactive)	50.2%
COc1ccc(C(=O)N(Cc2ccccc2)c2ccc(C)cc2)cc1S(=O)(=O)N1CCOCC1	1.9% (inactive)	0.95%
CN1CCC(CN)(N2CCN(c3ccccc3)CC2)CC1	1.95% (inactive)	1.25%
O=C1c2ccccc2C(=O)N1Cc1cc(-c2ccccc2Cl)no1	2.85% (inactive)	1.25%
Cc1cc(C)c(-c2csc(NC(=O)CCCc3nc4ccccc4c(=O)[nH]3)n2)c(C)c1	3.35% (inactive)	0%
Nc1nc(Nc2ccccc2F)nc(NC2CCCCC2)c1[N+](=O)[O-]	51.1% (inactive)	25%
COc1ccccc1CNC(=O)c1cc(-c2cc(Cl)ccc2C)n[nH]1	0.15% (inactive)	0%
Cc1ccc(OS(=O)Nc2cccc3nccnc23)cc1 (stereo unspecified)	1.6% (inactive)	0.85%
CCOc1ccc(NC(=O)CSc2nc3c(c(=O)n2-c2ccccc2OC)SCC3)cc1	2.25% (inactive)	1.4%
O=C(Nc1cccc(-c2nc3ncccc3o2)c1)c1ccco1	1% (inactive)	0.45%
Cc1cccc(OCC(O)CN2CCN(CCN3C(=O)c4cccc5cccc(c45)C3=O)CC2)c1C (stereo unspecified)	0.25% (inactive)	0%

SMILES	differentiation response	double positive cells
O=C(Nc1cccc2ncccc12)c1ccc(-c2ccc(Cl)cc2Cl)o1	4.55% (inactive)	2.9%
CCOC(=O)CC(=O)CSc1nc(-c2ccccc2)cc(-c2ccc(Cl)cc2)c1C#N	1.35% (inactive)	1.15%
CCOC(=O)C1=C(CN2CCc3ccccc32)NC(=O)NC1c1cccc([N+](=O)[O-])c1 (stereo unspecified)	12.3% (active)	8.95%
CC(=O)Nc1ccc(S(=O)(=O)Nc2ccc(N3CCCCC3)cc2)cc1	0% (inactive)	0%
CC1CCCC(NC(=O)CN2CCN(Cc3ccc(Cl)cc3)C2=O)C1C (stereo unspecified)	4.75% (inactive)	2.6%
O=C(NCC1CCCCC1)NCC1CCCCC1	0.8% (inactive)	0.5%
Cc1cccc(C)c1NC(=O)CCS(=O)(=O)c1cccc2nsnc12	2% (inactive)	1.5%
CCN(CC)c1ccc(/C=N/NC(=O)CNC(=O)c2cccs2)cc1	1.55% (inactive)	1.15%
CCOC(=O)c1c(-c2cccc(C)c2)csc1NC(=O)c1c(-c2ccccc2)noc1C	0.75% (inactive)	0.25%
Fc1cccc(Cl)c1CSc1ccc(-c2ccco2)nn1	1.2% (inactive)	0.8%
Cn1c(CNC(=O)c2ccccc2F)nnc1SCc1ccc(F)cc1	2.7% (inactive)	1.1%
COC(=O)CN(c1cccc(C(C)=O)c1)S(C)(=O)=O	2.05% (inactive)	1.5%
Clc1ccc(-c2nnc(SCc3nc4ccccc4s3)o2)cc1	1.05% (inactive)	1%
Cc1cccc(-n2c(SCC(=O)Nc3cccc(S(=O)(=O)NC4=NCCCCC4)c3)nc3ccccc3c2=O)c1C	17.3% (inactive)	0.7%
O=C(CN1C(=O)NC(Cc2c[nH]c3ccccc23)C1=O)Nc1ccccc1C(F)(F)F (stereo unspecified)	1.7% (inactive)	1.2%
O=C(NCCN=C1NS(=O)(=O)c2ccccc21)c1ccc(S(=O)(=O)N2CCOCC2)cc1	1.35% (inactive)	1.3%
COCCCn1c(=O)/c(=C/c2ccccc2OC(C)C)s/c1=C(\C#N)C(=O)Nc1ccc(C(=O)O)cc1	3.5% (inactive)	1.7%
Nc1ccc2nc3c(=O)[nH]c(=S)[nH]c3nc2c1	11.7% (inactive)	1.75%
CNC[C@H]1Oc2c(NC(=O)C3CCCCC3)cccc2C(=O)N([C@H](C)CO)C[C@@H]1C	4.4% (inactive)	3.95%
COc1ccccc1N1CCN(C(=O)c2cc(-c3ccc(Br)cc3)on2)CC1	1.9% (inactive)	1.65%
CN1OC(COC(=O)c2ccc(Cl)cc2)CC1c1ccccc1 (stereo unspecified)	1.05% (inactive)	0.8%
CC1(C)CC(=O)C2=C(C1)Nc1cc(C(=O)c3ccccc3)ccc1NC2c1ccccn1 (stereo unspecified)	1.95% (inactive)	1.65%
COc1ccc(C2CC(c3cccc(OC)c3)=NN2c2ccc(S(N)(=O)=O)cc2)cc1 (stereo unspecified)	2.25% (inactive)	1.4%
CC(C)C(=O)N1CCN(c2nc(-c3ccccc3)c3c(c2C#N)CC(C)(C)OC3)CC1	1.8% (inactive)	1.6%
COc1ccc(N(CC(=O)NC2CCCCCCC2)S(=O)(=O)c2c(C)nn(C)c2C)cc1	1.75% (inactive)	0.95%
Cc1cc(NC(=O)CSc2nc(C(C)C)nc3sc4c(c23)CCC(C)C4)no1 (stereo unspecified)	1.5% (inactive)	1.25%
